The text below walks through data of PMC4552634, “A New Set of Chemical Starting Points with Plasmodium falciparum Transmission-Blocking Potential for Antimalarial Drug Discovery” (PLoS ONE, 2015).

SMILES strings stand for the structures. The campaign covered roughly 13,000 compounds. About 3,200 (25%) showed an effect of 50% or more. The list shows a part of the results.

This experiment deals with P. falciparum stage V gametocytes. Details: BacTiter-Glo ATP luminescence viability of purified stage V gametocytes in 384-well plates, per cent inhibition versus DMSO. Particulars: 48 h, 5 µM; inhibitor.
Consider `COc1ccc2ncc(F)c([C@H](O)CN3CCC(NCc4ccc5c(c4)OCCO5)CC3)c2c1` [TCMDC-135828], for which the “% Inhibition” value is given as -2.76%.

Take `Nc1ccc(-c2ccc(NC(=O)Nc3cc(C(F)(F)F)ccc3F)cc2)cn1` [TCMDC-133410]: the “% Inhibition” value was found to be 11.7%.

Turning to `O=C(/C=C/c1ccc(Cl)c(Cl)c1)NCCCCCN1CCC(NC(=O)Nc2ccc([N+](=O)[O-])cc2)CC1` [TCMDC-135719], the “% Inhibition” value was determined as -1.594%. Turning to `COc1ccc(CC(=O)NC2CCN(c3ccnc4cc(Cl)ccc34)C2)cc1` (stereo not shown) [TCMDC-133665], the “% Inhibition” value was -28.04%. The same measure for `CC1(C)CCCN(Cc2c(O)ccc3c(=O)c(-c4nc5ccccc5s4)c(N)oc23)C1` [TCMDC-124009]: -3.964%. The value for `CN1C(=C2SC(=Nc3ccc4ncccc4c3)N(Cc3ccccc3)C2=O)Sc2ccc(Cl)cc21` [TCMDC-124118] was 3.008%. With `Cc1ccc2c(NN=CC=Cc3ccccc3)cc(C)nc2c1` [TCMDC-142075], the “% Inhibition” value was -22.28%. The value for `CNC(=O)c1cnc(Nc2ccc(N3CCOCC3)cc2)nc1Nc1cccc(O)c1` [TCMDC-141385] was -8.649%. Turning to `O=C(/C=C/c1ccc(Br)cc1)NCCCCCN1CCC(c2c[nH]c3ccccc23)CC1` [TCMDC-139199], the “% Inhibition” value stood at 51.21%.

For the molecule `CCC(=C(CC)c1ccc(O)c(CNC2CCCCC2)c1)c1ccc(O)c(CNC2CCCCC2)c1` [TCMDC-137481], the “% Inhibition” value is reported as 84.66%. `O=C(CCC(=O)c1ccc2c3c(cccc13)CC2)NC1CCC(CN2CCC(c3c[nH]c4ccccc34)CC2)CC1` (stereo not shown) [TCMDC-139897]: the “% Inhibition” value was 7.494%. Regarding `COc1ccc2ncn(-c3ccc(C(N)=O)c(OCc4ccccc4C(F)(F)F)c3)c2c1` [TCMDC-134428], the “% Inhibition” value is listed as 48.51%.

For `Cc1cc(N[C@@H](Cc2ccccc2)C(=O)NCCc2ccccc2)nc(NCc2ccccc2C)n1` [TCMDC-134907], the “% Inhibition” value worked out at -0.7865%. The same measure for `O=C(CCCCCNC(=O)c1ccc(O)c(-c2ccc(Cl)c(Cl)c2)c1)NCCc1ccc(Cl)c(Cl)c1` [TCMDC-140870]: 6.745%; for `CCc1ccc(NC(=O)C=NNC(=N)N)cc1` [TCMDC-137521]: -23.47%. The same measure for `Cc1cc(C(=O)N[C@H]2CCN(Cc3ccc(OCCCN(C)C)cc3)C2)ccc1Br` [TCMDC-140368]: 17.03%; for `Nc1nc(N)c2c(Sc3ccc(F)cc3)cccc2n1` [TCMDC-137179]: 36.57%; for `Cc1cc(NCc2ccc(F)cc2)nc2cc(O)ccc12` [TCMDC-124412]: 9.894%.

In the case of `CNCCNCc1cccc(-c2ccc(-c3nc4ccc(C(F)(F)F)cc4[nH]3)cc2)c1` [TCMDC-132834], the “% Inhibition” value worked out at 79.7%. For `O=C(Nc1cccc(CN2CCN(C(=O)c3ccccc3)CC2)c1)c1cccs1` [TCMDC-136325], the “% Inhibition” value worked out at 14.84%.

As for `O=C(NCC1CCC(C(=O)NCc2cccc3ccccc23)CC1)c1ccc(O)c(-c2ccc(Cl)c(Cl)c2)c1` (stereo not shown) [TCMDC-140895], the “% Inhibition” value came out at -0.9635%.

Turning to `COc1ccc(-c2c(C(F)(F)F)nn(C)c2NC(=O)Nc2ccc(F)cc2F)cc1` [TCMDC-123775], the “% Inhibition” value stood at 71.46%. With `O=C1c2ccccc2C(=O)N1c1ccc(S(=O)(=O)N2CCOCC2)cc1` [TCMDC-125740], the “% Inhibition” value is reported as 8.047%. The same measure for `CCc1cc(NCc2ccncc2)nc(Nc2ccc(F)cc2)n1` [TCMDC-134015]: 15.5%; for `CC1CCc2sc(-c3nnc(SC(C)C(=O)N4CCCC4)o3)cc2C1` (stereo not drawn) [TCMDC-124867]: 8.673%; for `CN1CCN(CCCN(Cc2csc(-c3ccc(CNCc4ccccc4)cc3)n2)C(=O)Nc2cccc(Cl)c2)CC1` [TCMDC-141794]: 15.5%. For the molecule `O=C(/C=C/c1ccc(Cl)c(Cl)c1)NCCCCCN1CCCN(C(=O)Nc2ccc(Br)cc2)CC1` [TCMDC-135761], the “% Inhibition” value is -59.24%. The value for `CC(C)CNC(=O)c1ccnc(-c2ccc(CNC3Cc4ccccc4C3)cc2)c1` [TCMDC-134254] was 4.563%; that for `N#Cc1cccc(C(=O)NC2CCN(c3ccnc(Nc4ccc(F)cc4)n3)C2)c1` (stereo not shown) [TCMDC-133593] was 17.79%. As for `COc1cc(F)c2ncc(Cl)c(C(O)CN3CCC(NC(=O)c4ccc5c(c4)NC(=O)CS5)CC3)c2c1` (stereo not shown) [TCMDC-135908], the “% Inhibition” value is given as -70.28%. The same measure for `CCC(=O)OC(CCN(CC)CC)(c1ccccc1)c1ccccc1` [TCMDC-131415]: 15.82%; for `COc1ccc2nccc([C@@H](O)CN3CCC(NC(=O)/C=C/c4cccc(C)c4)CC3)c2c1` [TCMDC-141114]: -1.317%; for `Cc1noc(C)c1-c1cccc(CNCc2cccc(-c3ccc(-c4nc5cccc(C)c5[nH]4)s3)c2)c1.O=C(O)C(F)(F)F` [TCMDC-133059]: -9.203%. The value for `O=C(/C=C/c1ccc(Cl)c(Cl)c1)NCC[C@@H]1C[C@H]1CCN1CCC(c2c[nH]c3ccccc23)CC1` [TCMDC-139466] was 86.41%; that for `COc1ccc(C2CCN(CCCCNC(=O)c3ccc(NC(=O)c4ccc(Cl)cc4)cc3)CC2)cc1Cl` [TCMDC-138366] was 81.78%; that for `CC(ON1C(N)=NC(N)=NC1(C)C)c1ccccc1` (stereo not shown) [TCMDC-131596] was 28.25%. `CC(C)C(=O)NC(NC(=S)Nc1ccc(Br)cc1)C(Cl)(Cl)Cl` (stereo not drawn) [TCMDC-124131]: the “% Inhibition” value is on record as 29.56%. For the molecule `O=C(Nc1ccc2c(c1)CCN2C1CCN(Cc2cccc(F)c2F)C1)c1ccco1` (stereo not drawn) [TCMDC-135067], the “% Inhibition” value is on record as 14.1%. The value for `CN(C)CCN(C)Cc1ccc(-c2cccc(NC(=O)c3ccc(Cl)cc3)c2)cc1` [TCMDC-132631] was 0.8563%. The value for `Cc1cc(OCC2CCN(c3ccc(C(=O)NC4CC4)cn3)CC2)ccc1F` [TCMDC-134031] was 14.38%; that for `O=C(Nc1ccc(Cn2ncc(N3CCCNCC3)c(Cl)c2=O)cc1)Nc1ccc(F)cc1[N+](=O)[O-]` [TCMDC-141926] was -31.19%; that for `Cc1cc(O)c(-c2cc(C(=O)Nc3cccnc3)[nH]n2)cc1C` [TCMDC-124307] was 6.508%.

For `O=C(CCC1CCCCC1)NCCNc1cccc2ccccc12` [TCMDC-124017], the “% Inhibition” value is given as 107.9%. Take `C=CC[C@@H](C(=O)OCC)[C@@H]1[C@@H](N(CC=C)C(=O)OC(C)(C)C)CCN1C(=O)OCc1ccccc1` [TCMDC-132035]: the “% Inhibition” value was 7.25%. The same measure for `Oc1ccccc1CN1CCC(CCOC(c2ccccc2)c2ccc(Cl)cc2)CC1` (stereo not drawn) [TCMDC-136039]: 23.64%; for `N#CCCN1CCN(Cc2cccc(-c3ccc(-c4nc5ccc(C(F)(F)F)cc5[nH]4)cc3)c2)CC1` [TCMDC-133844]: -10.1%; for `Cc1cc(N2CCCC2)nc(Nc2ccc(NC(=O)c3ccccc3F)cc2)n1` [TCMDC-124710]: -34.77%.

As for `CCCC(=O)Nc1ccc(OCCCN(Cc2ccccc2C(F)(F)F)c2ccc(C#N)c(C(F)(F)F)c2)cc1` [TCMDC-135466], the “% Inhibition” value was 20.73%. The same measure for `O=c1[nH]c2ccc(Nc3nccc(NCCc4ccccc4)n3)cc2[nH]1` [TCMDC-136805]: -64.58%.

Consider `Cc1cc(NN=Cc2ccc(F)cc2)c2ccc(F)cc2n1` [TCMDC-142039], for which the “% Inhibition” value was -75.1%. The same measure for `NC1CCCN(Cc2ccc(-c3ccc(-c4nc5ccccc5[nH]4)s3)cc2)C1` (stereo not shown) [TCMDC-133849]: 41.97%; for `Cc1cccc2[nH]c(-c3cccc(-c4cccc(NC(=O)NCc5cccc(F)c5)c4)c3)nc12` [TCMDC-133291]: 37.78%; for `Cc1cc(NC(=O)Nc2ccc3nccc(N4CCN(C)CC4)c3c2)ccc1Br` [TCMDC-139361]: 36.21%. The same measure for `CN(C)CCN(Cc1ccccc1)c1ccc([N+](=O)[O-])cc1C(F)(F)F` [TCMDC-135372]: 16.64%; for `CCc1c(CCNCCCCCCNCCc2ccc(Br)cc2)ccc(OC)c1OC` [TCMDC-132045]: 110%. For `Cc1nn(CC(C)C)c2sc(C(=O)Nc3nc(-c4ccccn4)cs3)cc12` [TCMDC-125461], the “% Inhibition” value was 62.82%. The same measure for `CCC(=O)Nc1ccc(C(O)CN2CCC3(C=Cc4ccccc4O3)CC2)cc1` (stereo not shown) [TCMDC-124852]: 40%; for `OC(CNCc1ccccc1)c1cc(OCc2ccccc2)cc(OCc2ccccc2)c1` (stereo not shown) [TCMDC-132079]: 44.54%. The same measure for `COc1ccc2nc(C)cc(NN=Cc3ccncc3)c2c1` [TCMDC-142017]: 88.79%.

Consider `COc1ccc2nc(-c3cc(-c4ccc(NC(=O)C(C)C)cc4)cnc3N)[nH]c2c1` [TCMDC-135322], for which the “% Inhibition” value came out at 10.64%. The value for `COc1cc(F)c2nccc([C@@H](O)CN3CCC(NC(=O)OCc4ccccc4)C(F)C3)c2c1` (stereo partly shown) [TCMDC-141734] was -30.04%; that for `O=C(N[C@H]1CCN(Cc2ccc(OCCN3CCNCC3)c3ccccc23)C1)c1ccc(Cl)c(Cl)c1` [TCMDC-140269] was 83.44%.

Regarding `COc1ccc(NC(=O)/C=C/c2ccccc2Cl)cc1OCCN1CCC(N2CCN(C)CC2)CC1` [TCMDC-140757], the “% Inhibition” value is on record as 11.04%. The same measure for `O=C(Nc1ccccc1)Nc1cccc(-c2nn3c(OCC4CCCCN4)cccc3c2-c2ccncc2)c1` (stereo not shown) [TCMDC-135465]: 63.4%. On to `N#Cc1ccc2c(c1)CCN(CCC1CCC(NC(=O)c3ccc(-c4ccccc4)s3)CC1)CC2` (stereo not shown) [TCMDC-139837], for which the “% Inhibition” value is reported as -13.04%.

As for `COc1ccc(CNc2cc(C)nc3sc4c(c23)CCC2(C4)OCCO2)cc1` [TCMDC-138981], the “% Inhibition” value is listed as -1.212%. The value for `Cc1nnsc1C(=O)Nc1cccc(-c2ccc(-c3nc4ccc(F)cc4[nH]3)cc2)c1` [TCMDC-137082] was 79.62%. Take `COCCN(C(=O)Cc1cccs1)C(C(=O)NCc1ccc(OC)cc1)c1ccc(C(C)C)cc1` (stereo not drawn) [TCMDC-125625]: the “% Inhibition” value came to -2.779%. The same measure for `O=C(NCCCCN1CCC(c2ccc(C(F)(F)F)cc2C(F)(F)F)CC1)c1ccc(NC(=O)c2ccc(Cl)cc2)cc1` [TCMDC-138343]: -51.81%; for `COc1cccc(CCNc2nc(NCc3ccccc3)c3cc(OC)c(OC)cc3n2)c1` [TCMDC-135267]: 71.62%; for `COc1cc(-c2ccccc2)ccc1C(=O)Nc1ccc2c(c1)N(C)CCC2` [TCMDC-141219]: -85.17%.

In the case of `CCCCNCc1ccc(-c2nc(CN(C(=O)Nc3cc([N+](=O)[O-])ccc3F)C3Cc4ccccc4C3)cs2)cc1` [TCMDC-141640], the “% Inhibition” value is listed as 54.3%.

In the case of `c1ccc(CCNCc2ccc(-c3ccc(CNCc4ccc5c(c4)OCO5)cc3)nc2)cc1` [TCMDC-141648], the “% Inhibition” value is on record as 21%.
